ATG4B inhibitor – ATG4B protease inhibitors, primary screen, biochemical, fluorescence, uHTS | hit rate 0.51% among 340,000 | Cysteine protease ATG4B (Homo sapiens), Q9Y4P1 | inhibition, % at 8.33 µM | ATG4B cleavage of LC3-PLA2, NBD-HPC fluorescence, 1 h; in the data active means inhibition above about 40%
NadD inh – inhibitors of S. aureus NadD, primary screen, biochemical, colorimetric, uHTS | hit rate 0.78% among 360,000 | AID 602399, 2012 | Nicotinate-nucleotide adenylyltransferase NadD (Staphylococcus aureus N315) | inhibition, % at 20 µM | purified NadD enzyme, colorimetric absorbance read-out; in the data active means inhibition above about 26%
SUMO Mot1 rescue – yeast Mot1-301 growth rescue at high temperature, primary screen, SUMOylation pathway inhibitor project, S. cerevisiae, ATP luminescence, 38.5C. S. cerevisiae Mot1-301 growth rescue; percent above DMSO median, 100 means doubled. growth rescue, % at 18.8 µM. hit rate 1% among 320,000. AID 2716, 2010;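 active means every valid replicate shows activation above 250% relative to neutral control wells; inactive means the rest, any valid replicate at or below 250%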;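 further: OY570 slx delta 5 strain wells were the positive control but not used for scaling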
FAS-TE inh – FAS thioesterase domain inhibitors, primary screen, biochemical, fluorescence intensity, uHTS | Fatty acid synthase (Homo sapiens), P49327 | inhibition, % at 15 µM | hit rate 0.67% among 360,000 | recombinant FAS-TE, OMFH fluorogenic substrate, fluorescence endpoint;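 active means compounds whose normalised, plate-corrected inhibition of enzyme fluorescence in the single-dose primary screen is 50% or more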;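 further: 0% = DMSO with enzyme and 100% = substrate without enzyme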
Calb FLC – C. albicans growth inhibition with fluconazole, primary screen, CaCi-2 strain, Alamar Blue fluorescence; C. albicans CaCi-2 (fluconazole-resistant clinical isolate) + fluconazole, 48 h; growth inhibition, % (test concentration not listed); hit rate 0.57% among 300,000; AID 1979, 2009;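 active means growth inhibition above about 58% in most replicates, limit read from the data, passing the limit was not always enough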;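 further: all wells also contain fluconazole at 8 µg/ml as a sub-toxic cotreatment; 0% = median of DMSO wells and 100% = median of geldanamycin control wells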
Mot1 SUMO dose – growth restoration of Mot1-301 yeast on galactose, dose response, SUMO pathway inhibitor project, whole organism, S. cerevisiae, ATP luminescence, cherry-picked samples; shares compounds with SUMO Mot1 rescue; AID 493004, 2010; growth activity, percent, % at 42 µM; S. cerevisiae Mot1-301 galactose growth, 24 h; -100 = growth of slx-deleted rescue strain; 2,300 tested, under 10 active;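 active means Signal drops as the depositor expects, and the fitted half-maximal dose is no more than ten times the top valid tested dose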;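 further: more negative values mean stronger growth rescue toward the control strain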
Numbers without * were called inactive; i = inactive; / = no result given; + = active, no number; ! = a repeat was not active; [ ] = remark or other dose. Rows were chosen to be rich in hits. Some 3.1% of all compounds tested hit in one or more screens of this group.

SMILES	ATG4B inhibitor	NadD inh	SUMO Mot1 rescue	FAS-TE inh	Calb FLC	Mot1 SUMO dose
Cn1c(-c2c(N)n(CCc3ccccc3)c3nc4ccccc4nc23)nc2ccccc21	14	10	0	18	94*	/
Cc1ccc(NC(=O)N[C@H](C(=O)O)C(C)C)c(C)c1	-3	-7	830*	-6	-2	0
CN(CC(=O)Nc1ccccc1Cl)C1CCCCC1	-1	1	6	6	-1	/
CCS(=O)(=O)c1nc(S(=O)(=O)c2ccc(Cl)cc2)c(N2CCc3ccccc3C2)s1	4	-6	444*	18	6	0
COc1ccc(Cl)cc1C(=O)NC(=S)Nc1nc(C)cc(C)n1	-5	4	-10	4	1	/
O=C1/C(=C/c2cccnc2)SC(=S)N1C1CCS(=O)(=O)C1 (configuration not stated)	6	-5	52	-8	65	/
Cc1ccnc(NC(=O)c2ccc(Br)s2)c1	-4	-4	618*	-2	-16	-2
O=c1c2c3c(sc2n(CCN2CCCC2)c(=O)n1Cc1ccco1)CCCCC3	3	2	11	4	36	/
O=C(Cn1sc2ccccc2c1=O)NC12CC3CC(CC(C3)C1)C2	-8	13	387*	-13	-43	4
CC(C)(C)c1ccc(C(=O)NCCC(=O)N2CCN(c3ncccn3)CC2)cc1	3	0	552*	-4	-1	0
Cc1ccc(C(=O)NCCCNC(=O)c2ccc(C)nc2)cc1	2	-2	424*	-4	5	0
O=S(=O)(NCC1CCCN(Cc2ccccc2O)C1)c1cccc2cccnc12 (configuration not stated)	-5	-12	384*	-7	-3	2
COc1cccc(S(=O)(=O)N(C)C[C@@H]2Oc3cc(C#CCN(C)C)ccc3S(=O)(=O)N([C@H](C)CO)C[C@@H]2C)c1	/	-3	/	-11	/	/
Cc1ccc(NS(=O)(=O)c2cc(Br)cnc2N)c(Cl)c1	8	2	70	-1	1	/
O=C(CSc1nc(-c2ccccc2)cc(=O)[nH]1)Nc1ccc(Br)cc1	-1	0	423*	-6	7	-1
CC(C(=O)N1CCN(C(=O)c2ccco2)CC1)n1sc2ccccc2c1=O (configuration not stated)	-4	0	380*	-9	-1	1
Cn1c(-c2ccc3c(c2)OCO3)cnc1NC(=O)CCC(=O)NCCc1ccccc1	-8	-1	676*	-4	-16	-1
CC(C)(C)OC(=O)NC(Cc1ccccc1)C(=O)O (configuration not stated)	-6	2	-9	-5	3	/
COC(=O)c1ccc(NC(=O)COc2ccc(N(C)S(=O)(=O)c3ccc(C)cc3)cc2)cc1	0	-8	13	30	/	/
CCCCC(=O)NC(=S)Nc1cccc(C(=O)O)c1	-2	-1	+	-5	6	0
CN1C(=O)c2ccc(NC(=S)NC(=O)C(C)(C)C)cc2C1=O	-1	-6	439*	-5	8	0
CNS(=O)(=O)c1cc(S(=O)(=O)NC)c2cccc3c2c1NC3=O	5	-6	-2	-2	8	/
COc1ccc(COc2cc(-c3cccc(OC)c3)nc3ccc(NC(=O)c4ccc(OC)cc4)cc23)cc1	-3	25	2	34	-7	/
COc1ccc(Cl)cc1C(=O)NCCc1ccc(S(=O)(=O)NC(=O)NC2CCCCC2)cc1	-1	2	390*!	-6	11	0
O=C(O)COc1ccc(Br)cc1/C=N\Nc1ccccn1	0	5	425*	5	-1	1
CC(C)(C)OC(=O)[C@H](Cc1ccccc1)NC(=O)c1nc[nH]c1C(=O)N[C@@H](Cc1ccccc1)C(=O)OC(C)(C)C	-4	4	23	13	10	/

Screens from PubChem BioAssay.
